A number with no mark means an inactive call. The source made the active and inactive calls. Calls follow the shape of the dose curve; as a rule, active = well fitted inhibition curve with a large enough effect in the repeat runs (not every such curve was filed as active); inconclusive = weak or mixed curves; inactive = flat fitted curve, though single readings scatter.
The compounds below were run against Thyrotropin-releasing hormone receptor (Homo sapiens) (UniProt P34981) (assay: qHTS assay to identify small molecule antagonists of the thyrotropin-releasing hormone receptor (TRHR) signaling pathway (AID 1346877)). Details: TRHR-HEK293, TRH-induced calcium fluorescence, antagonist mode; series mostly up to 51.3 µM.
Chain of Thyrotropin-releasing hormone receptor (Homo sapiens) (P34981 whole entry, looked up): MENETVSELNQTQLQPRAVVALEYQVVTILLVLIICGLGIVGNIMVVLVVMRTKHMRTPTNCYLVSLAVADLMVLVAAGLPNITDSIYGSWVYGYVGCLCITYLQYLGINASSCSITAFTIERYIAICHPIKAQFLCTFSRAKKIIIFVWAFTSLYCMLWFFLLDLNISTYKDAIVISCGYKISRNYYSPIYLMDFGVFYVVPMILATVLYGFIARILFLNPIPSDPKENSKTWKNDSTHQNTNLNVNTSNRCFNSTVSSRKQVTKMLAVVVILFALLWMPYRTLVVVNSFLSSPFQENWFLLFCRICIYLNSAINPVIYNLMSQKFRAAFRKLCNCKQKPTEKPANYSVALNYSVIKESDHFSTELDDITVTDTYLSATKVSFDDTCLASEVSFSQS
Source text: National Center for Advancing Translational Sciences [NCATS]
NIH Chemical Genomics Center [NCGC]
U.S. Environmental Protection Agency [EPA]
National Institutes of Environmental Health Sciences [NIEHS]
National Toxicology Program [NTP]
U.S. Food and Drug Administration [FDA]
Thyrotropin-releasing hormone (TRH) receptor (TRHR) is a G-protein-coupled receptor which binds the tripeptide thyrotropin releasing hormone. TRHR is found in the brain and, when bound by TRH, acts (through phospholipase C) to increase intracellular inositol trisphosphate. It plays a crucial role in the anterior pituitary where it controls the synthesis and secretion of thyroid stimulating hormone and prolactin. The TRHR-Hek293 assay is a cell-based assay, and it has the potential to screen G protein-coupled receptors. A compound/drug can either activate (agonist) or suppress (antagonist) GPCRs that can be monitored by levels of intracellular calcium. In this assay, the Tox21 10K compound library was screened to identify potential TRHR antagonists.
Tox21 Assay Protocol Summary:
The TRHR-Hek293 cells were dispensed at 1500cells/4uL/well in 1536-well black-clear bottom plates using a Multidrop dispenser. After the assay plates were incubated at a 37 C/5% CO2 incubator for 18 hours, 4 uL of Dye-Loading Solution was added to each well. The plates were incubated at 37 C for 2 hours. For agonist mode, 23 nL of compounds dissolved in DMSO, positive controls or DMSO only was transferred to the assay plate by a pin tool. The fluorescence intensity in the plates was measured using FDSS 7000EX kinetic plate reader for 3 min at 1 sec intervals. For antagonist mode, 23 nL of compounds dissolved in DMSO, positive controls or DMSO only was transferred to the assay plate by a pin tool. After 5 min incubation at room temperature, 1 uL of TRH was added on the top of the cell/compound mixtures to achieve a final agonist concentration of 1 nM. The fluorescence intensity in the plates was measured using FDSS 7000EX kinetic plate reader for 3 min at 1 sec intervals. Each test compound was measured at 15 concentrations and in triplicates.
% is scaled to controls: 0 for no effect and ±100 for the full control effect.

| Structure (SMILES) | outcome | activity, negative = inhibition |
| --- | --- | --- |
| CNC(=O)c1c(I)c(NC(C)=O)c(I)c(C(=O)O)c1I | inactive | – |
| CC(C)(C)C(=O)CC(=O)C(C)(C)C | inactive | – |
| O=C(O)CCCCCCCCCC(=O)O | inactive | – |
| CN(C)CCc1c[nH]c2ccc(CS(=O)(=O)N3CCCC3)cc12 | inactive | – |
| O=S(=O)(O)c1ccc(Cl)cc1 | inactive | – |
| C=CCCCCCCCCOC(C)=O | inactive | – |
| C=C(C)C(=O)OCCOC1CC2CC1C1C=CCC21 (stereo not given) | inactive | – |
| COC(=O)c1ccccc1Cl | inactive | – |
| Cc1ccc(O)c([N+](=O)[O-])c1 | inactive | – |
| C[C@@H]1CCC[C@H](C)N1CCCC(O)(c1ccccc1)c1ccccn1 (stereo not given in full) | inactive | – |
| CCNC(=O)C(C)OC(=O)Nc1ccccc1 (stereo not given) | inactive | – |
| O=C(OOC(=O)c1ccccc1)c1ccccc1 | inactive | – |
| O=S(=O)(O)CC(O)CCl (stereo not given) | inactive | – |
| CC(=O)OC1CCC(C(C)(C)C)CC1 (stereo not given) | inactive | – |
| CCC(C)(C)C | inactive | – |
| CCc1ccc(CC)cc1 | inactive | – |
| CCCCN(CCCC)CCCCCCN(CCCC)CCCC | inactive | – |
| CCOC(=O)CC(C(C)=O)C(C)=O | inactive | – |
| Cc1nc2ccc(Cl)cc2[nH]1 | inactive | – |
| CCN(CC)CC(=O)Oc1ccc(NC(C)=O)cc1 | inactive | – |

| Structure (SMILES) | outcome | activity, negative = inhibition |
| --- | --- | --- |
| O=c1[nH]c(=O)c2cn[nH]c2[nH]1 | inactive | – |
| Cc1ccc(O)c(C(=O)c2ccccc2)c1 | inactive | – |
| C=CC(C)(CCC=C(C)C)OC(=O)C(C)C (stereo not given) | inactive | – |
| C[C@@H]1NC(=O)[C@@H](N)CNC(=O)[C@H](C2CCNC(N)=N2)NC(=O)/C(=C/NC(N)=O)NC(=O)[C@H](CNC(=O)C[C@@H](N)CCCN)NC1=O (stereo not given in full) | – | -1.68% [at 0.194 µM] |
| CCCCCCCCCCCCCCCC(=O)OC | – | 0.477% [at 10.5 µM] |
| CC1(C)S[C@@H]2[C@H](NC(=O)Cc3ccccc3)C(=O)N2[C@H]1C(=O)O (tested in a mixture with another compound) | inactive | – |
| NC(=O)CC[C@@H](N)C(=O)O | inactive | – |
| CCCCS | inactive | – |
| CC12CCCC=C1C(=O)OC2=O (stereo not given) | inactive | – |
| CCCc1ncc(C(=O)O)s1 | inactive | – |
| Cc1ccc2cccnc2c1 | inactive | – |
| O=C(CCBr)N1CCN(C(=O)CCBr)CC1 | inactive | – |
| Nc1cc(S(=O)(=O)O)ccc1O | inactive | – |
| O=C(O)P(=O)(O)O | inactive | – |
| COC(=O)c1ccc(NC(C)=O)cc1OC | inactive | – |
| N#Cc1ccccc1C#N | inactive | – |
| CCOC(=O)CN1CCCC1=O | inactive | – |
| CN(C)CCC[C@@]1(c2ccc(F)cc2)OCc2cc(C#N)ccc21 | inactive | – |
| CC(C)CC(O)Cc1ccccc1 (stereo not given) | inactive | – |
| C[Si](C)(C)O[Si](O)(O)O | inactive | – |
